The record followed here is PubChem BioAssay.

“And” between values parts separate entries of the source, which are not always exact repeats. Equal entries are not always repeated. Values without a mark were called inactive.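 Rule for the calls: active = z-score of at least 1.8 in each of two replicates, scored against plate mean and spread of sample wells; inactive = the rest.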

The assay in a line: galactose survival enhancers in mitochondrial complex I cybrids – cell-based, galactose medium, ATP luminescence, primary screen (AID 1645843).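 Note: positive z means more ATP and so rescue of galactose-driven cybrid death.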 The settings on record: complex I mutant cybrid cells, 72 h, active compounds read high.
As for `O=C(O)CC[N+](=O)[O-]`, the z-score was -0.29.

In the case of `OC1CCCCC1N1CCC(c2ccccc2)CC1` (configuration not stated), the z-score was 0.03 and 0.65.

For the molecule `CC[C@@H]1C(=O)OC[C@@H]1Cc1cncn1C`, the z-score is 0.47 and 0.265 and 0.26.

For the molecule `COc1ccc2c(c1)[nH]c1c(C)nccc12`, the z-score was -0.45.

As to `NC(N)=NOCC[C@H](N)C(=O)O`, the z-score was 0.085.

In the case of `CN1C2CCC1CC(OC(c1ccccc1)c1ccccc1N)C2` (configuration not stated), the z-score was -0.4.

For the molecule `NCCc1c[nH]c2ccccc12`, the z-score was 0.19.
